# Compound activity deposited in PubChem by National Center for Advancing Translational Sciences (NCATS).
# This is a sample that favours compounds with a hit; in the whole collection about 8.3% have one here.
# Giardia FBPA inh = blocks Giardia fructose-bisphosphate aldolase activity; A8B2U2; purified Giardia FBPA; Potency, µM (doses to about 59.6 µM), usual class: inhibitors; 290,000 tested, 0.71% active; note: nearly all actives have a fitted effect of over 55% in size
# Target sequence (A8B2U2 whole entry, looked up): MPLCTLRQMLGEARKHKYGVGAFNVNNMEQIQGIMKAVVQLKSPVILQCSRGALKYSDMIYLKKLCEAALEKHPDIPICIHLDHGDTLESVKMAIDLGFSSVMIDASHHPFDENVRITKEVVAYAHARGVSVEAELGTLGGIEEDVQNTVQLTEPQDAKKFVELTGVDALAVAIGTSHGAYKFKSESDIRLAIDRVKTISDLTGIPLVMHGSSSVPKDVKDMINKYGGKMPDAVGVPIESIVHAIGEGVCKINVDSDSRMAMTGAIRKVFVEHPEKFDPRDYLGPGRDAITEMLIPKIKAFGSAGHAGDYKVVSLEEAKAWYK
#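 40 nM FBPA preincubated 10 min at RT with compound (up to 57.5 uM final), then substrate plus GAPDH/TPI/NAD/arsenate coupling and diaphorase/resazurin added. Fluorescence read after 20 min at RT, 525/598 nm.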
# HCMV antiviral = inhibitors of human cytomegalovirus; HFF cells, HCMV-luciferase reporter, 72 h; active compounds read low; activity change, negative = inhibition, % at 57.5 µM; 410,000 tested, 4.5% active; AID 1259415; in the data active = activity change below about -60%; inconclusive = no clear call, values can overlap the other calls; inactive = above about -39%
#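 Cell-based, HFFs, 1000 cells/well, 16 h 37C; cpds in DMSO + HCMV-luc, MOI 1 PFU/cell; 72 h 37C; OneGlo luminescence after 5 min RT; norm. to buffer vs Salinomycin 10uM.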
# FMDV inh = antivirals against foot and mouth disease virus; FMDV antiviral cell-based qHTS; Potency, µM (series often up to 57.9 µM), actives largely listed as inhibitors; 410,000 tested, 1.2% active; AID 1159524; calls by dose curve; tested in HEK293T cells; note: read-out not given here; nearly all actives have a fitted effect of over 45% in size
# Lassa entry inh = blocks Lassa virus binding to or entry into cells; 300,000 tested, 1.2% active; Potency, µM (series often up to 37.9 µM), actives largely listed as inhibitors; Lassa virus pseudotype entry inhibition, cell reporter; calls by dose curve; tested in HEK293 cells; note: nearly all actives have a fitted effect of over 50% in size
# Marburg entry inh = inhibitors of Marburg virus binding or cell entry. Marburg virus pseudotyped entry inhibition, cell reporter. Potency, µM (series often up to 37.8 µM), most hits filed as inhibitors. 300,000 tested, 1.8% active; calls by dose curve; tested in HEK293 cells
# HCV inh = HCV inhibition | Potency, µM (doses to about 41.8 µM), hits mostly inhibitors | Huh7.5.1 HCVcc-Cre infection, luciferase reporter, 44 h | AID 651820 | 340,000 tested, 3.4% active
#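 After 44 h co-culture of compound, cells and HCVcc-Cre (~0.5 moi), substrate is added for 15 min at room temperature and luciferase measured over 15 sec. Cells were seeded at 1,000/well and pre-cultured 4 h.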
# A number is an active result; i = inactive; ? = inconclusive; nt = no result shown; [ ] = remark or other dose. Unless noted, calls come from the whole dose curve; as a rule, active = well fitted curve in the direction sought with a large enough effect; inconclusive = small, poorly fitted or top-dose-only effect, or another doubt; inactive = no such curve, though single readings can be large; an effect the other way counts as inactive or inconclusive.
SMILES,Giardia FBPA inh,HCMV antiviral,FMDV inh,Lassa entry inh,Marburg entry inh,HCV inh
COc1ccc(N/C(N)=N/c2nc(C)cc(C)n2)cc1,nt,i,i,nt,nt,nt
COc1ccc(CCNC(=O)c2c([S-])n(-c3ccc(C)cc3)c3cccc[n+]23)cc1,i,?,i,?,?,11.2µM
Cc1c(C(=O)OCc2ccccc2)[nH]c2c1C(=O)CC(c1ccc(N(C)C)cc1)C2 (stereo unspecified),nt,i,i,i,i,nt
Cc1ccc(NC(=O)CN2C(=O)N/C(=C/c3ccc(C)o3)C2=O)cc1,?,i,i,i,i,i
COc1cccc(Nc2sc(C(=O)c3ccc(F)cc3)c(N)c2C(=O)NCc2ccc(C)cc2)c1,nt,-62.3,14.1µM,?,nt,nt
COc1cc2ncnc(NCc3ccccc3F)c2cc1OC,i,i,i,nt,nt,i
CO/N=C\CC(=O)Nc1ccc(Oc2ccccc2)cc1,i,-70,i,?,?,i
CC(=O)Nc1ccc(S(=O)(=O)NC2(C(F)(F)F)C(=O)Nc3c2c(=O)[nH]c(=O)n3-c2cccc(Cl)c2)cc1 (stereo unspecified),nt,i,i,i,i,nt
Cc1ccc(NC(=O)c2ccoc2)cc1-c1ccc(C(=O)NCC2CC2)cc1,nt,nt,nt,3.1µM,nt,nt
O=C(Nc1ccccc1)Nc1ccc(Br)c(Cl)c1,i,-98,i,i,i,13µM
O=c1[nH]c(Cc2ccccn2)nc2scc(-c3ccccc3Cl)c12,i,-83,i,i,i,?
CN(C)S(=O)(=O)c1ccc(C(=O)NCCSc2c(-c3ccc(Cl)cc3)[nH]c3ccccc23)cc1,nt,i,?,?,?,nt
CCc1nnc(NC(=O)c2nc(SCc3ccccc3F)ncc2Cl)s1,nt,i,i,i,i,nt
COc1cccc(C2=Nn3c(nnc3-c3cccc(OC)c3)SC2)c1,i,nt,nt,nt,nt,nt
Cc1c(C)n(CCN(C)C)c2ncnc(NCc3ccccc3)c12,i,i,i,i,i,i
COc1ccc(-c2nc3c(c4c2C[C@H](c2ccccc2)OC4)CN(C(=O)NCCc2c[nH]c4ccccc24)CC3)c(C)c1,i[12.9 µM],nt,nt,nt,nt,nt
O=C1CN(C(=O)Cc2ccccc2)C(c2ccc(F)cc2)c2cc(Br)ccc2N1 (stereo unspecified),nt,i,i,?,10µM,nt
CC1=C(C(=O)Nc2ccccc2)C(c2ccc(C)cc2)N=C(Nc2nc3ccccc3o2)N1 (stereo unspecified),i,-67,i,?,?,i
O=C(Nc1cccc2ncccc12)c1ccc(F)cc1,i,-64,i,i,i,i
O=c1ccc2cc3ccoc3c(O)c2o1,nt,i,i,nt,nt,1µM
CC(NC1=CC(=O)c2cccnc2C1=O)C(O)c1ccccc1 (stereo unspecified),nt,-99,28µM,?,11µM,?
CCCCOCC1CN(CCCC)S(=O)(=O)c2c(Oc3ccc(C(C)C)cc3)cccc2O1 (stereo unspecified),nt,i,nt,?,nt,nt
O=c1cc(-c2ccccc2)n2c(SCc3ccccc3Cl)nnc2[nH]1,nt,i,i,i,nt,nt
CCCCc1n[nH]c2c1C(=O)CC(C)(C)C2,i,-84.7,i,i,i,i
CC1(C)OC(=O)C2=C(CC(CCc3ccccc3)OC2c2ccc(Cl)c(Cl)c2)O1 (stereo unspecified),nt,i,nt,nt,nt,nt
SMILES,Giardia FBPA inh,HCMV antiviral,FMDV inh,Lassa entry inh,Marburg entry inh,HCV inh
COc1cc2c(cc1OC)C(=O)C(CC1CCN(Cc3ccccc3)CC1)C2 (stereo unspecified),i,i,?,nt,nt,1.4µM
Cc1cc(=O)n2c(C(=O)Nc3ccc(Br)cc3)c(C(=O)Nc3ccccc3)sc2n1,nt,i,i,i,i,nt
COC1CC(C)C(OC)c2cc(O)cc(c2O)NC(=O)C(C)=CC=CC(C)C(OC(N)=O)C(C)=CC(C)C1OC (stereo unspecified),nt,-99,126µM,?,3.5µM,?
Cc1c(C(=O)OCCOc2ccccc2)[nH]c2c1C(=O)CC(c1ccccc1Cl)C2 (stereo unspecified),nt,-86,?,i,?,nt
Cc1ncc2c(c1CNC(=O)c1ccc3c(c1)OCO3)CCN(C(=O)/C=C/c1ccc(Cl)cc1)C2,nt,nt,i,nt,nt,nt
COCCNc1nc(-c2ccccc2Cl)nc2ccccc12,i,nt,i,nt,nt,nt
O=C(NCC1CCCO1)/C(=C\c1cccc([N+](=O)[O-])c1)NC(=O)c1ccccc1 (stereo unspecified),i,i,i,i,i,i
Oc1c(C(c2ccccc2F)N2CCCCC2)sc2nc(-c3ccco3)nn12 (stereo unspecified),nt,i,i,i,nt,nt
